# Data published in publication PMC7862700, “An all-to-all approach to the identification of sequence-specific readers for epigenetic DNA modifications on cytosine”.
# Key:
# Assay in all cases: DAPPL (digital affinity profiling via proximity ligation, sequencing); 10 mM Tris-HCl pH 7.5, 50 mM NaCl, 1 mM DTT, 4% glycerol, room temperature, 30 min; GST-TFs on glutathione beads, 16-mer random dsDNA library, 0.1% formaldehyde crosslink after washing; high values mean tight binding
# [1] = molecular target: T1, FLI1 (Homo sapiens, UniProt Q01543 1-452); conditions: protein: recombinant; tags: N-terminal GST; dsDNA, one strand shown
# T1 sequence: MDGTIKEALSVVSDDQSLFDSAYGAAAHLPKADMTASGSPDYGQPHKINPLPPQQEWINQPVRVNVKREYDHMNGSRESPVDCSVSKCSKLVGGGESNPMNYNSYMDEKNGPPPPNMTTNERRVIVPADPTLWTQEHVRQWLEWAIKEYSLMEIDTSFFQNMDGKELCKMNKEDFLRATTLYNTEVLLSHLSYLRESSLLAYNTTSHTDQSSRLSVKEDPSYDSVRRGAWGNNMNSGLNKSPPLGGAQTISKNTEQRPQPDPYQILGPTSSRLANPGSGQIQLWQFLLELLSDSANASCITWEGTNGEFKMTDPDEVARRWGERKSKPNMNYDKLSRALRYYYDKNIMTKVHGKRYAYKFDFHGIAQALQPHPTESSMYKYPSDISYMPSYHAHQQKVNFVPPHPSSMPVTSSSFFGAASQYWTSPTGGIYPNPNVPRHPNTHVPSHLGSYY
# Summary of the method: (§1)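 Pools of DNA-barcoded human transcription factors, expressed in yeast as GST fusions on glutathione beads and combined with a tag-only sample, were incubated with 200 nmole of a 16-mer random double-stranded DNA library. Incubation took 30 min at room temperature in Tris/NaCl/DTT/glycerol buffer and was followed by washing, 0.1% formaldehyde crosslinking, proximity ligation (BsaI/T4 ligase, 1 h, 37 °C), PCR amplification and sequencing on an Illumina NextSeq500. Binding signal is the ratio of a hexamer's read frequency for a factor to its frequency for the tag-only sample.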
# [2] = molecular target: T2, ELK1 (Homo sapiens, UniProt P19419 1-428); conditions: protein: recombinant; tags: N-terminal GST; dsDNA, one strand shown
# T2 sequence: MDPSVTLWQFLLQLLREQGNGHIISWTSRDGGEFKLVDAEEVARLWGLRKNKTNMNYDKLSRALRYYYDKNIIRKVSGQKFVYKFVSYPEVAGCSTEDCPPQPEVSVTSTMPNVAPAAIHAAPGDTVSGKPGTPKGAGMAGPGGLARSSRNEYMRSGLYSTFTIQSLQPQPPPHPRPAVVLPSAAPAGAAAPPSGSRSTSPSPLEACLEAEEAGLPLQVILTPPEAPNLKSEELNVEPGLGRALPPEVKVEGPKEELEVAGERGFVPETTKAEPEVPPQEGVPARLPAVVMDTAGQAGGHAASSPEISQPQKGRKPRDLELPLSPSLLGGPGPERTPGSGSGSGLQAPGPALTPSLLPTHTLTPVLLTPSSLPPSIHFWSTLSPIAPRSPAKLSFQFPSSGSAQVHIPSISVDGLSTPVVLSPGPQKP
# Summary of the method: as §1
# [3] = molecular target: T3, GABPA (Homo sapiens, UniProt Q06546 1-454); conditions: protein: recombinant; tags: N-terminal GST; dsDNA, one strand shown
# T3 sequence: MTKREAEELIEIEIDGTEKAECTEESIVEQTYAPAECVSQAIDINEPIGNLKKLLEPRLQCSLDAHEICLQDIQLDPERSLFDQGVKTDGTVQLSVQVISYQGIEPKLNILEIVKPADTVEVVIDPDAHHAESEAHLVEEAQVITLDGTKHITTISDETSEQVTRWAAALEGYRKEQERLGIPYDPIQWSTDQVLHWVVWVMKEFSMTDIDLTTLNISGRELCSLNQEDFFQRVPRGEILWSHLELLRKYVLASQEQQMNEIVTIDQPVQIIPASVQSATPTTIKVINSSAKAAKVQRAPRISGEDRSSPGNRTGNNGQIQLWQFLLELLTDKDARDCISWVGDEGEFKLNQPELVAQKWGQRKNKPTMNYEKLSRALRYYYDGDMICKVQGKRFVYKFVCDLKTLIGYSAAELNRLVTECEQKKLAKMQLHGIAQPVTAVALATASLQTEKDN
# Summary of the method: as §1
# [4] = molecular target: T4, ERG (Homo sapiens, UniProt P11308 1-479); conditions: protein: recombinant; tags: N-terminal GST; dsDNA, one strand shown
# T4 sequence: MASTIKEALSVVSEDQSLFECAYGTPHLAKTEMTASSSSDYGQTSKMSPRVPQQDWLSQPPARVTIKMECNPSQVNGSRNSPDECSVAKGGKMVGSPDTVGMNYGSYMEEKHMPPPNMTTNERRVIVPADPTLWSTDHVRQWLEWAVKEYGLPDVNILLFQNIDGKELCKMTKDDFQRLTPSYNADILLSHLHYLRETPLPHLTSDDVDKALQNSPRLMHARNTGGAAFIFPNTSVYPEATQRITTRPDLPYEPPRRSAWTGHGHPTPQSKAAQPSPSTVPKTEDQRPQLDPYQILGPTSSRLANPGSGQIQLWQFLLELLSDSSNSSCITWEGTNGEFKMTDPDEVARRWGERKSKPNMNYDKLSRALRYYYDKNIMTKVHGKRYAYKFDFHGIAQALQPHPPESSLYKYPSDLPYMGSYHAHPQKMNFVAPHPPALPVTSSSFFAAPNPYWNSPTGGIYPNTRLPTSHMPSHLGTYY
# Summary of the method: as §1
# [5] = molecular target: ELF1 (Homo sapiens, UniProt P32519 1-619); conditions: protein: recombinant; tags: N-terminal GST; dsDNA, one strand shown
# Summary of the method: as §1
# [6] = molecular target: T5, EHF (Homo sapiens, UniProt Q9NZC4 1-300); conditions: protein: recombinant; tags: N-terminal GST; dsDNA, one strand shown
# T5 sequence: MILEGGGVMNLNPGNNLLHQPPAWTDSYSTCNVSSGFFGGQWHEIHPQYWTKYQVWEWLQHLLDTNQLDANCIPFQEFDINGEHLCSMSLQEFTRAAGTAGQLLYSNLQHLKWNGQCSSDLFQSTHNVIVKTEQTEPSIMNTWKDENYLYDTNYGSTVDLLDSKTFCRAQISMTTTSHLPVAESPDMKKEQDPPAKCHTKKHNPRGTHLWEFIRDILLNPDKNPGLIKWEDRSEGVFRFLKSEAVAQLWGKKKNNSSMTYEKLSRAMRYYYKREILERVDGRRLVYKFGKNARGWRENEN
# Summary of the method: as §1
# [7] = molecular target: SPI1 (Homo sapiens, UniProt P17947 1-270); conditions: protein: recombinant; tags: N-terminal GST; dsDNA, one strand shown
# Summary of the method: as §1
# [8] = molecular target: SPIB (Homo sapiens, UniProt Q01892 1-262); conditions: protein: recombinant; tags: N-terminal GST; dsDNA, one strand shown
# Summary of the method: as §1
# [9] = molecular target: T6, ELK3 (Homo sapiens, UniProt P41970 1-407); conditions: protein: recombinant; tags: N-terminal GST; dsDNA, one strand shown
# T6 sequence: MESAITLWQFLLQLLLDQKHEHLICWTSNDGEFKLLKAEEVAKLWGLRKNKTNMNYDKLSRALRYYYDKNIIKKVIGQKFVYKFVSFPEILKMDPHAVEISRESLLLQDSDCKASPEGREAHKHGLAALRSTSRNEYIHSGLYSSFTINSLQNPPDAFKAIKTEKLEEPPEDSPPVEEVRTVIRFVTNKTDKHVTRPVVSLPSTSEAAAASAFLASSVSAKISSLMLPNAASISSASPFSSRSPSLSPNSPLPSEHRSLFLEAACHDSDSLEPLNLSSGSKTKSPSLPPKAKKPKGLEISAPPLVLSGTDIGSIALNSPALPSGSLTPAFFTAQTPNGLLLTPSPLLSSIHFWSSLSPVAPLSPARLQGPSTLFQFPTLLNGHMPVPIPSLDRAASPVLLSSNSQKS
# Summary of the method: as §1
# [10] = molecular target: T7, FEV (Homo sapiens, UniProt Q99581 1-238); conditions: protein: recombinant; tags: N-terminal GST; dsDNA, one strand shown
# T7 sequence: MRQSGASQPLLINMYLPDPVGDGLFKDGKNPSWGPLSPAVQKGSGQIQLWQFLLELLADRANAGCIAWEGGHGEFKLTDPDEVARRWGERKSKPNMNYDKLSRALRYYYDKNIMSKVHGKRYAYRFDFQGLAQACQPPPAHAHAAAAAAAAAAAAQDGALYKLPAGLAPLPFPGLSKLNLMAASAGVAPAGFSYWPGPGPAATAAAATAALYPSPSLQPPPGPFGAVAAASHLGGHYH
# Summary of the method: as §1
# [11] = molecular target: ETV5 (Homo sapiens, UniProt P41161 1-510); conditions: protein: recombinant; tags: N-terminal GST; dsDNA, one strand shown
# Summary of the method: as §1
# [12] = molecular target: HSF1 (Homo sapiens, UniProt Q00613 1-529); conditions: protein: recombinant; tags: N-terminal GST; chain copies: 3; dsDNA, one strand shown
# Summary of the method: as §1
# [13] = molecular target: T8, SPIC (Homo sapiens, UniProt Q8N5J4 1-248); conditions: protein: recombinant; tags: N-terminal GST; dsDNA, one strand shown
# T8 sequence: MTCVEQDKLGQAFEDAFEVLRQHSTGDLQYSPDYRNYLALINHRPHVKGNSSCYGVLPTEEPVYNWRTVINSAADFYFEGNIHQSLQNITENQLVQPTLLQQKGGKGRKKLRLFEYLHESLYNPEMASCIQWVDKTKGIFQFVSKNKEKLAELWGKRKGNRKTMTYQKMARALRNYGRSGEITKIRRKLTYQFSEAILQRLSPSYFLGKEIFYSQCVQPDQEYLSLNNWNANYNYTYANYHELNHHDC
# Summary of the method: as §1
# [14] = molecular target: ELF4 (Homo sapiens, UniProt Q99607 1-663); conditions: protein: recombinant; tags: N-terminal GST; dsDNA, one strand shown
# Summary of the method: as §1
# [15] = molecular target: T9, ELK4 (Homo sapiens, UniProt P28324-2 1-405); conditions: protein: recombinant; tags: N-terminal GST; dsDNA, one strand shown
# T9 sequence: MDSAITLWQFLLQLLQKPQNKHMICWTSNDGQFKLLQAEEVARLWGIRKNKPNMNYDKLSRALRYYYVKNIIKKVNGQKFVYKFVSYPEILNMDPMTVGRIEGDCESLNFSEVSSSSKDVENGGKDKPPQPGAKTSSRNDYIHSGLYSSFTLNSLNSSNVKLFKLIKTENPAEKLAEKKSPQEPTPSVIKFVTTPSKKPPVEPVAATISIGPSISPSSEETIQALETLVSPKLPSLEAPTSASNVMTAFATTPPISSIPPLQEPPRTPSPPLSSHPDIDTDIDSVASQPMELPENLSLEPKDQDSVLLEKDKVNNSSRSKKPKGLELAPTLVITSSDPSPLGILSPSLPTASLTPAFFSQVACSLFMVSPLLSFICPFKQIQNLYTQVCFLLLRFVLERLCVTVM
# Summary of the method: as §1
# [16] = molecular target: T10, ETV2 (Homo sapiens, UniProt O00321 1-342); conditions: protein: recombinant; tags: N-terminal GST; dsDNA, one strand shown
# T10 sequence: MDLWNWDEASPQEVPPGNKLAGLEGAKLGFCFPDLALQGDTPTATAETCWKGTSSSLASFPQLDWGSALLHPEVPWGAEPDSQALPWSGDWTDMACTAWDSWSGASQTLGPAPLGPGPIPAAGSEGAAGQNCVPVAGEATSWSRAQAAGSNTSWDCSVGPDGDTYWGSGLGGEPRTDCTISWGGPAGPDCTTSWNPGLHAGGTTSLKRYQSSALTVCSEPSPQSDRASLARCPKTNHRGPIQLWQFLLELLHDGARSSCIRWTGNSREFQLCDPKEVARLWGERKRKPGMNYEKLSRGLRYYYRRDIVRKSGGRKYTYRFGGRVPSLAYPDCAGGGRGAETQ
# Summary of the method: as §1
# [17] = molecular target: T11, ELF3 (Homo sapiens, UniProt P78545 1-371); conditions: protein: recombinant; tags: N-terminal GST; dsDNA, one strand shown
# T11 sequence: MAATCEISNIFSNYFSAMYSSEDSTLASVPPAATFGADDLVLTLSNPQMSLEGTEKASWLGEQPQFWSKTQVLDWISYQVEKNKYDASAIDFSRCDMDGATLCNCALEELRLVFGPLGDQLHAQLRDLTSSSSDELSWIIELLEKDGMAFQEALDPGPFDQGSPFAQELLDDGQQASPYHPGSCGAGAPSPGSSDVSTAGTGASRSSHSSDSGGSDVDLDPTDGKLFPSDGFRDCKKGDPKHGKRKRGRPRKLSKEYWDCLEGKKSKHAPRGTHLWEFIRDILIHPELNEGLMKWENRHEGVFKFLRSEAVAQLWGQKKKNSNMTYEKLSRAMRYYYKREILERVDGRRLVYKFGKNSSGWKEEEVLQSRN
# Summary of the method: as §1
# [18] = molecular target: CRX (Homo sapiens, UniProt O43186 1-299); conditions: protein: recombinant; tags: N-terminal GST; dsDNA, one strand shown
# Summary of the method: as §1
# [19] = molecular target: ETV1 (Homo sapiens, UniProt P50549 1-477); conditions: protein: recombinant; tags: N-terminal GST; dsDNA, one strand shown
# Summary of the method: as §1
# ETV1, sequence (P50549 whole entry): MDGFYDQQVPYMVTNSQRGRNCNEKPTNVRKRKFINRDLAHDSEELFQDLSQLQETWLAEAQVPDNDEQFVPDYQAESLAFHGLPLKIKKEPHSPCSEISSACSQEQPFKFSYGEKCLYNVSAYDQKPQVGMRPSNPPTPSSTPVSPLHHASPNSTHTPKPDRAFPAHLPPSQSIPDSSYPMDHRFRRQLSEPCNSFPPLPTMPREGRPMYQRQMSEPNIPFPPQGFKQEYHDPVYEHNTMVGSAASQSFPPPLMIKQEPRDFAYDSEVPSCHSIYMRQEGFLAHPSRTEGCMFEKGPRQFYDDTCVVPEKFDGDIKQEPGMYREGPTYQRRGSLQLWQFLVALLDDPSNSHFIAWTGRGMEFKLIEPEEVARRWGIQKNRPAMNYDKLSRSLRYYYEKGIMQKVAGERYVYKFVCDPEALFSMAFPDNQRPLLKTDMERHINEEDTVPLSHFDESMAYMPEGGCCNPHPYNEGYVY
# ETV5, sequence (P41161 whole entry): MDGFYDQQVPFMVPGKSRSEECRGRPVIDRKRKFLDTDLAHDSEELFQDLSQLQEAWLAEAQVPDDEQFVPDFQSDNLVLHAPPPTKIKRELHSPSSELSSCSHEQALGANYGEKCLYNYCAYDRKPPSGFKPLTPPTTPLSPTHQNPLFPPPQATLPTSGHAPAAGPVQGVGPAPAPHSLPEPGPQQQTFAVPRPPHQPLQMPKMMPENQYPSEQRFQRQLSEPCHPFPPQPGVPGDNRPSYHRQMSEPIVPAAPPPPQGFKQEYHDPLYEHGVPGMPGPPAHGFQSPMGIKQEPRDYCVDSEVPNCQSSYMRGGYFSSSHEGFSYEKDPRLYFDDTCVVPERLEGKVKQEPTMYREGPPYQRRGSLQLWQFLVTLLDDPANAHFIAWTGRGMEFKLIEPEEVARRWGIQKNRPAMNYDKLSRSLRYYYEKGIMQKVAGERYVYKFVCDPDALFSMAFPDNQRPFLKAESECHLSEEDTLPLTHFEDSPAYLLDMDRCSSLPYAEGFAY
# HSF1, sequence (Q00613 whole entry): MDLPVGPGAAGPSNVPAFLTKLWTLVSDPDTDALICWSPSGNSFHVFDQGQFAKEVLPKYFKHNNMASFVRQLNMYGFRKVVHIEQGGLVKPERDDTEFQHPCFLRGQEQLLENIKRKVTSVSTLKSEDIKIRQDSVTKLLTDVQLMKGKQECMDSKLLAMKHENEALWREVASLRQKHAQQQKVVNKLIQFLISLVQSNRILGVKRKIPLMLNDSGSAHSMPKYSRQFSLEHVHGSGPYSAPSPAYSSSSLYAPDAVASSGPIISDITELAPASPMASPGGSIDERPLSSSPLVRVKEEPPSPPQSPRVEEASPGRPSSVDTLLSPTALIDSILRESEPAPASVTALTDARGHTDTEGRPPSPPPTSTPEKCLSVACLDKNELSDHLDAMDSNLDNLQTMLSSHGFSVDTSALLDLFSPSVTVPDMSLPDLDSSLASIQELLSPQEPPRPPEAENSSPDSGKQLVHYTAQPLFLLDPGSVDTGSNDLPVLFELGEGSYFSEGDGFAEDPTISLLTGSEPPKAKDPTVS
# ELF1, sequence (P32519 whole entry): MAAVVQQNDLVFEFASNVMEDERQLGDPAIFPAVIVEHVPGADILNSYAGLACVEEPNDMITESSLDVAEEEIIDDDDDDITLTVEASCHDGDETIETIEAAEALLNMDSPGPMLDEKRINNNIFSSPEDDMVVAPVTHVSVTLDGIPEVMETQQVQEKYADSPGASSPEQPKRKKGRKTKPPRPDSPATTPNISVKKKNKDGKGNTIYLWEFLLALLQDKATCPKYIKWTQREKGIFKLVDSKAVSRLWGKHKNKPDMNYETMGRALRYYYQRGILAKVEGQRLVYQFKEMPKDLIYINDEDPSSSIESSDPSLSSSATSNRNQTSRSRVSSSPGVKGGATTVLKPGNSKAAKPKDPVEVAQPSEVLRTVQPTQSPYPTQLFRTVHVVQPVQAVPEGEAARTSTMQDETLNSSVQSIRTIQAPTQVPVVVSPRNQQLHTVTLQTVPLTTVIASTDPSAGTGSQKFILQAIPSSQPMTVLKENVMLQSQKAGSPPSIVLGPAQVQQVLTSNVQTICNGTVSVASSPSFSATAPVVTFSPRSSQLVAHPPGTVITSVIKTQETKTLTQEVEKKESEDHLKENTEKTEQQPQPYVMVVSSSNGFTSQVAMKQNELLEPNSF
# SPIB, sequence (Q01892 whole entry): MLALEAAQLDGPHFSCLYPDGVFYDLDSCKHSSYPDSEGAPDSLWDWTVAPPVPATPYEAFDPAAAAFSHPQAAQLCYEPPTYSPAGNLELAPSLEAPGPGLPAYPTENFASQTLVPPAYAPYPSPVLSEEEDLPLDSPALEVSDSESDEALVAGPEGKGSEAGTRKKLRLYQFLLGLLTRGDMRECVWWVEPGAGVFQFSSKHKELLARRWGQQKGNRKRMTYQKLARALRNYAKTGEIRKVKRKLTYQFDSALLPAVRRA
# CRX, sequence (O43186 whole entry): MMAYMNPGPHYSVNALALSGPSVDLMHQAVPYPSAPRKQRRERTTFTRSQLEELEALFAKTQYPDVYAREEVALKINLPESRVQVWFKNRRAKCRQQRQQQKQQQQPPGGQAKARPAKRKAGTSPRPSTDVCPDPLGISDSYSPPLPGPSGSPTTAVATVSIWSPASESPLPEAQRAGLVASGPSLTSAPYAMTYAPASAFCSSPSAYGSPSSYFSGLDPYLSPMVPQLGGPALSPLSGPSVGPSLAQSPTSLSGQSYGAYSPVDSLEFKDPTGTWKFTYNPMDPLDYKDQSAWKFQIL
# ELF4, sequence (Q99607 whole entry): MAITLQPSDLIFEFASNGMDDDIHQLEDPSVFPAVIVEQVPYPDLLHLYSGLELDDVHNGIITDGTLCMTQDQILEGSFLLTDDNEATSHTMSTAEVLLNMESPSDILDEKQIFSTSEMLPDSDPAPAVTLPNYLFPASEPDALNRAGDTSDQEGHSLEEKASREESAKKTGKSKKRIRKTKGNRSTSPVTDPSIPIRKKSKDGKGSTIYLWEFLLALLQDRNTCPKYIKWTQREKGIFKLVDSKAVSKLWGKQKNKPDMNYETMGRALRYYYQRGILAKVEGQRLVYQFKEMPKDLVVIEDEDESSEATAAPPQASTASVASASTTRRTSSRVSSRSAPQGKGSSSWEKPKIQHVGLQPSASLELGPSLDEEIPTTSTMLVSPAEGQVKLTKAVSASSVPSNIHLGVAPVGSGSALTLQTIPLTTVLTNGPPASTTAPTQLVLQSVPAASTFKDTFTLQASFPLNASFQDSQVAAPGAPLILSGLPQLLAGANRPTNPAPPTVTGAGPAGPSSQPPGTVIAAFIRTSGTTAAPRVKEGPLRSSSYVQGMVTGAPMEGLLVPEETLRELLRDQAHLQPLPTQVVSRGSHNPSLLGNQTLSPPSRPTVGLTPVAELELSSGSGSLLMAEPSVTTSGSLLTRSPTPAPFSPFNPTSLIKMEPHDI
sequence,measurement,setting,value
AATGAC,binding signal,[1],"1.36 fold enrichment (6-mer frequency, TF over GST control)"
same,binding signal,[2],"1.52 fold enrichment (6-mer frequency, TF over GST control)"
same,binding signal,[3],"1.43 fold enrichment (6-mer frequency, TF over GST control)"
same,binding signal,[4],"1.42 fold enrichment (6-mer frequency, TF over GST control)"
same,binding signal,[5],"1.36 fold enrichment (6-mer frequency, TF over GST control)"
same,binding signal,[6],"1.35 fold enrichment (6-mer frequency, TF over GST control)"
same,binding signal,[7],"1.36 fold enrichment (6-mer frequency, TF over GST control)"
same,binding signal,[8],"1.39 fold enrichment (6-mer frequency, TF over GST control)"
same,binding signal,[9],"1.44 fold enrichment (6-mer frequency, TF over GST control)"
same,binding signal,[10],"1.47 fold enrichment (6-mer frequency, TF over GST control)"
same,binding signal,[11],"1.35 fold enrichment (6-mer frequency, TF over GST control)"
same,binding signal,[12],"1.22 fold enrichment (6-mer frequency, TF over GST control)"
same,binding signal,[13],"1.36 fold enrichment (6-mer frequency, TF over GST control)"
same,binding signal,[14],"1.37 fold enrichment (6-mer frequency, TF over GST control)"
same,binding signal,[15],"1.35 fold enrichment (6-mer frequency, TF over GST control)"
same,binding signal,[16],"1.4 fold enrichment (6-mer frequency, TF over GST control)"
same,binding signal,[17],"1.49 fold enrichment (6-mer frequency, TF over GST control)"
same,binding signal,[18],"1.16 fold enrichment (6-mer frequency, TF over GST control)"
same,binding signal,[19],"1.4 fold enrichment (6-mer frequency, TF over GST control)"
